Compound activity: PubChem, National Center for Advancing Translational Sciences (NCATS)
A selection: hits, their analogues and other compounds. The true share with any hit is near 11%.
AMA1 RON2 block: AMA1-RON2 (P. falciparum) interaction inhibition | Potency, µM (series often up to 58.2 µM), hits mostly inhibitors | 360,000 compounds, 0.2% hits | AlphaScreen AMA1-biotinylated RON2 peptide binding | AID 720542; note: nearly all actives have a fitted effect of over 45% in size
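AMA1 (3D7) with his tag at 25 nM final met compounds first, then biotinylated RON2 peptide at 25 nM; detection used donor plus acceptor beads, 10 µg/mL apiece, read by AlphaScreen after 30 min at room temperature.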
Pf growth 96h: P. falciparum growth inhibition at 96 hour, primary screen for plastid delayed-death inhibitors; AID 504834; 320,000 compounds, 6.9% hits; P. falciparum luciferase reporter growth, 96 h; Potency, µM (doses to about 28.7 µM), usual class: inhibitors
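Readout is luminescence from an integrated firefly luciferase in P. falciparum. Red cells, 2% hematocrit and 0.05% parasitemia final, were cultured with compound through two parasite generations (96 hours) at 37 C, 5% CO2.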
Pf growth 48h: inhibits P. falciparum growth in the first generation, 48 h | P. falciparum luciferase growth in erythrocytes, 48 h | Potency, µM (titrated, usually from 28.7 µM), actives largely listed as inhibitors | 310,000 compounds, 5.9% hits
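Luciferase-expressing P. falciparum in infected erythrocytes (2% hematocrit, 0.1% parasitemia final) in RPMI 1640/0.5% Albumax were exposed to compound for 48 hours at 37 C, 5% CO2; growth read as luminescence.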
Sm TGR inh: S. mansoni TGR enzyme inhibition | purified TGR, DTNB reduction, TNB absorbance 405 nm | Potency, µM (titrated, usually from 114 µM), hits mostly inhibitors | 360,000 compounds, 3% hits; note: nearly all actives have a fitted effect of over 60% in size
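First, TGR (20 nM dispensed) and NADPH were mixed with compound. Second, a 15 min room-temperature incubation followed. Third, further NADPH and then DTNB were added to start the reaction. Finally, TNB absorbance was monitored kinetically.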
NS1 function inh: blocks influenza NS1 protein function; 270,000 compounds, 0.4% hits; Potency, µM (series often up to 46.1 µM); AID 2326; calls by dose curve; note: actives are rising curves; nearly all actives have a fitted effect of over 50% in size
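In this qHTS, NS1 from influenza A is expressed in budding yeast, where it slows growth. Cells are switched from glucose to 2% galactose medium (pH 6.0, -URA), treated with compound, and growth recovery is read at OD600.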
Hits are given with their value; - = inactive; ? = inconclusive; . = no result given; [ ] = another dose, or the depositor's remark. Unless noted, calls come from the whole dose curve; as a rule, active = well fitted curve in the direction sought with a large enough effect; inconclusive = small, poorly fitted or top-dose-only effect, or another doubt; inactive = no such curve, though single readings can be large; an effect the other way counts as inactive or inconclusive.

SMILES	AMA1 RON2 block	Pf growth 96h	Pf growth 48h	Sm TGR inh	NS1 function inh
COc1cccc(OC)c1OCCCN1CCOCC1	-	-	-	-	-
CC1CCN(Cc2c(C(=O)N/N=C/c3ccc(C(C)C)cc3)nnn2-c2nonc2N)CC1	-	1.7µM	?	-	-
Cc1cccc(N2CCN(S(=O)(=O)c3ccc(F)c(C(=O)Nc4ccc(C(C)C)cc4)c3)CC2)c1C	.	.	.	-	.
CC(=O)c1ccc2ccccc2c1OC(=O)c1ccncc1	-	.	.	.	.
Fc1ccccc1-c1nc(N2CCN(c3cccc(Cl)c3)CC2)c2ccccc2n1	.	.	.	-	.
O=C(CSc1ccccc1)NCCCc1ccccc1	-	15µM	-	-	.
O=C1C=C(c2cccc(Cl)c2)C[C@@H](c2ccc(Cl)cc2)C1	-	2.08µM	3.29µM	-	.
Oc1ccc(CNc2ccccc2)c2cccnc12	-	-	?	0.25µM	-
Cc1nn(-c2ccccc2)c2sc(C(=O)NC3CC3)cc12	-	-	?	-	?
CC(C)CC(=O)NC(=S)NNC(=O)c1ccc(NC(=O)C2CCCCC2)cc1	-	13µM	?	-	-
